# From the supplement of paper PMC6897291
# Tested on: U-2932
# Assay: growth inhibition by drug plus 177Lu-lilotomab satetraxetan (1 - RLU/untreated control) (fraction); higher = stronger inhibition
# Settings: 10 nM; time (day): 6; 177Lu-lilotomab satetraxetan 1 ug/ml
# Method in brief: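 Plates pre-printed with the Selleck Cambridge Cancer Compound library at 10/100 nM (RIVA) or 10/1,000 nM (U-2932) received 3,000 cells/well. These cells had been washed after 18 h untreated or with a radiolabelled anti-CD37 antibody conjugate (~600 MBq/mg; 0.5 µg/ml RIVA, 1 µg/ml U-2932). Growth inhibition was obtained from RealTime-Glo luminescence in relation to untreated no-drug wells. Each daily read from day 3, taken after 1 h at 37°C, was converted as 1 − RLU/mean of 48 such wells per plate.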
row,SMILES,growth inhibition by drug plus 177Lu-lilotomab satetraxetan
1,Cn1cc(C2=C(c3cn(C4CCN(Cc5ccccn5)CC4)c4ccccc34)C(=O)NC2=O)c2ccccc21,0.128
2,O=C(Oc1ccc([N+](=O)[O-])cc1)N1CCC(C(O)(c2ccc3c(c2)OCO3)c2ccc3c(c2)OCO3)CC1,0.11
3,O=C(O)c1nn(Cc2ccc(Cl)cc2Cl)c2ccccc12 [Lonidamine],0.173
4,N.N.[Cl][Pt][Cl] [Cisplatin],0.172
5,O=P1(N(CCCl)CCCl)NCCCO1 (configuration not stated) [Cyclophosphamide monohydrate],0.184
6,CCC1(c2ccc(N)cc2)CCC(=O)NC1=O (configuration not stated) [Aminoglutethimide (Cytadren)],0.0218
7,Cc1cc2c(C(C)C)c(O)c(O)c(C=O)c2c(O)c1-c1c(C)cc2c(C(C)C)c(O)c(O)c(C=O)c2c1O [Gossypol],0.0445
8,CC(O)(CS(=O)(=O)c1ccc(F)cc1)C(=O)Nc1ccc(C#N)c(C(F)(F)F)c1 (configuration not stated) [Bicalutamide (Casodex)],0.0662
9,CC(C)[C@]12O[C@H]1[C@@H]1O[C@]13[C@]1(O[C@H]1C[C@H]1C4=C(CC[C@@]13C)C(=O)OC4)[C@@H]2O [Triptolide],0.774
10,CN(C)CCN(C)CCc1ccc(Cl)c(Cl)c1,0.0756
11,C=C1C[C@@H]2[C@H](CC[C@]3(C)C(=O)CC[C@@H]23)[C@@]2(C)C=CC(=O)C=C12 [Exemestane],0.169
12,CC[C@@H](C(=O)[C@@H](C)[C@@H](O)[C@H](C)[C@@H]1O[C@@H]([C@@H](CC)C(=O)O)CC[C@@H]1C)[C@H]1O[C@]2(C=C[C@@H](O)[C@]3(CC[C@@](C)([C@H]4CC[C@](O)(CC)[C@H](C)O4)O3)O2)[C@H](C)C[C@@H]1C [Salinomycin (Procoxacin)],0.245
